Most compounds without a hit are left out; they make up all but 0.28% or so of the library.
hcGAS inh: blocks human cGAS activity; recombinant h-cGAS, ATP depletion, Kinase-Glo luminescence; Q8N884; 0.081% of 290,000 active; inhibition, % at 12.5 µM
Target sequence (Q8N884 whole entry, looked up): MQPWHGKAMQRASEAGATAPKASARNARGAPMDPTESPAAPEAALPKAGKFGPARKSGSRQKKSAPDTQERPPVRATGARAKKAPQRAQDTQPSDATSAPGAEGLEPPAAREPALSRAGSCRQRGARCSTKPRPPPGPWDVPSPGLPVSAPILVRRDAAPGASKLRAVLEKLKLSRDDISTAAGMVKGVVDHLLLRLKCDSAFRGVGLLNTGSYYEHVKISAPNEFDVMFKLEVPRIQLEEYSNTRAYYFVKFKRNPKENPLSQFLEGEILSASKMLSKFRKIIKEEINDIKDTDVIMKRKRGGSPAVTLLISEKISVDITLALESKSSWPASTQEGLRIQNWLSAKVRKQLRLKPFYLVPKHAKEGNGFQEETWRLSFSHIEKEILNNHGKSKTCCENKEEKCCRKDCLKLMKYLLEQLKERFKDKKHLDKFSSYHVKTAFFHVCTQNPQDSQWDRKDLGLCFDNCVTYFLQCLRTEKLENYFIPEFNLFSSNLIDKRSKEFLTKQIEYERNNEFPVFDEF
mcGAS lum: inhibitors of mouse cGAS | inhibition, % at 12.5 µM | AID 1259399 | recombinant cGAS, Kinase-Glo ATP depletion luminescence | 0.15% of 160,000 active | Q8C6L5
NPYLR7 agonist: mosquito NPYLR7 agonism | activation, % at 10 µM | HEK293T NPYLR7/Galpha15, GCaMP6s calcium fluorescence | 0.15% of 270,000 active; in the data active = activation above about 40%
Numbers stand for hits; . = inactive; / = not tested or not shown; + = active, no number. Cut-off read from the data, not from the text of the source, unless noted: active = inhibition above about 40%; inactive = the rest.

SMILES	hcGAS inh	mcGAS lum	NPYLR7 agonist
Cc1nc2ccccc2nc1N1CCN(C(=O)c2cccs2)CC1	.	.	.
CN(Cc1ccc(F)cc1F)Cn1nc(C2CC2)n(C2CC2)c1=S	.	/	.
CN(Cc1ccon1)c1ccc(C(=O)N2CCC(CCn3cccn3)CC2)cn1	.	/	.
COc1cc2oc(=O)cc(C)c2c(OC)c1OC(C)=O	.	/	.
Cc1cc(Cl)ccc1OCc1nc(-c2ccc(Cl)cc2)no1	.	.	.
COc1ccc(-c2cnc(N)c(C)c2)cn1	.	.	.
COc1ccc(S(=O)(=O)Oc2cccc(CN(C(=O)Nc3ccccc3OC)C3CC3)c2)cc1	.	41.5	.
COCCN=Cc1cc(Br)cc(Br)c1O	68	.	.
O=C1CN(Cc2cccn2-c2ncccn2)CC(OCc2ccccn2)CN1C1CCCCC1 (centres undefined)	.	.	.
N#CC(C#N)=C1C=C2C=C(N3CCN(Cc4ccccc4)CC3)CCC2CC1 (centres undefined)	.	/	47
CCOC(=O)N1CCc2c(sc(NC(=O)C(C)C)c2-c2nc3ccccc3s2)C1	.	/	.
O=C(CSc1cn(CC(=O)N2CCCCCC2)c2ccccc12)NC1CCCC1	.	.	42.3
C=CCN1C(=O)/C(=C\c2ccc(N(C)C)cc2)SC1=S	.	.	.
Nc1nc(-c2ccncc2)cs1	.	/	.
C[n+]1ccc(C=CC(=O)c2ccc3c4c(cccc24)CC3)cc1	.	.	.
CC(N)=C(C#N)C(=O)Cn1cc(C(F)(F)F)cc(Cl)c1=O	.	/	.
Brc1c(Br)c(Br)c2[nH]cnc2c1Br	.	.	.
CCCCN(C)C1=CC2=CC(=C(C#N)C#N)CCC2CC1 (centres undefined)	.	.	+
CCOc1ccc(C2=C(C(C)=O)Sc3nnc(Cc4ccc(OC)cc4)n3N2C(C)=O)cc1	.	/	.
CCN(CC)c1ccc(/C=C2\SC(=S)N(CC(=O)O)C2=O)c(O)c1	.	.	93
CN(C)c1ccc(/C=C2/SC(=S)N(CC(=O)O)C2=O)cc1	.	.	71
Cc1cc(C)c2sc(N(CCCN(C)C)C(=O)c3ccn(C)n3)nc2c1	.	.	/
O=C(COc1ccccc1-c1ccccc1)NCC1(N2CCOCC2)CCCCC1	.	/	.
COc1ccc(-c2ccnc3[nH]n(-c4ccccc4)c(=O)c23)cc1OC	.	.	.
COc1cc(/C=C2\C(=N)N3N=CSC3=NC2=O)ccc1OC(=O)c1cccc(C)c1	.	/	.
SMILES	hcGAS inh	mcGAS lum	NPYLR7 agonist
CCCCOc1ccc(C(=O)Nc2c(-c3cc(C)cc(C)c3)nc3cc(C)ccn23)cc1	.	.	.
O=[N+]([O-])c1ccc(Sc2nnnn2-c2ccccc2)c([N+](=O)[O-])c1	.	72	.
O=C(O)CN1C(=O)/C(=C\c2ccc(O)cc2)SC1=S	.	/	59
NC(Cc1ccc(Cl)cc1)C(=O)O (centres undefined)	.	.	.
Cc1ccccc1C(=O)N[C@@H]1CCCCC1NC(=O)C1CCCN(C(=O)c2cccc(F)c2)C1 (some centres undefined)	.	.	.
COc1cccc(Cc2nsc(N3CCC(CNC(=O)/C=C/c4ccc([N+](=O)[O-])cc4)CC3)n2)c1	.	.	.
O=C(CCl)Nc1ccc([N+](=O)[O-])cc1Cl	.	60	.
CCCc1cc(=O)n2[nH]c(COC)c(-c3ccc(C)cc3)c2n1	.	/	.
CS(=O)(=O)N=C1C=C(S(=O)(=O)c2ccccc2)C(=O)c2ccccc21	55.2	/	.
O=C1CC(C(=O)N(Cc2ccccc2F)C2CC2)CCN1 (centres undefined)	.	/	.
O=C1NC(=S)SC1=Cc1cc(O)c(O)c(Cl)c1	.	/	99.1
Cc1ccc(C(C)C)cc1Oc1c(C#N)c(=O)n(C)c(=O)n1C	.	.	.
COc1ccc(C(N)CC(=O)N2C[C@H]3CC=CC[C@H]3C2)cc1OC (some centres undefined)	.	.	.
Cc1ccc(-c2ccc(/C=N\Nc3nc4nonc4nc3Nc3ccc(Br)cc3)o2)cc1Cl	.	84.1	.
O=C(O)C1C2CCC(C2)C1C(=O)Nc1nc(-c2cccs2)cs1 (centres undefined)	.	/	.
N=C1/C(=C/c2cccs2)C(=O)N=C2SC(Cc3ccccc3)=NN12	.	/	.
c1ccc(-c2nc(CN3CCc4[nH]cnc4C3c3ccccn3)cs2)cc1 (centres undefined)	.	.	.
C[n+]1ccc(C=CC(=O)c2ccc3cccc4c3c2CC4)cc1	.	61	.
CC(=O)c1c(C)[nH]c(C(=O)Cn2cc(C(F)(F)F)cc(Cl)c2=O)c1C	74	.	.
Cc1ccc2oc(-c3ccc(N)cc3)nc2c1	.	.	.
O=c1cc(-c2ccccc2)[nH]n1-c1nc2ccccc2s1	55	.	.
O=S(=O)(c1cc(NCc2ccccc2C(F)(F)F)ccc1F)N1CCOCC1	.	/	.
O=S(=O)(N=C(NS(=O)(=O)c1ccccc1)c1ccccc1)c1ccc2ccccc2c1	.	.	.
N#Cc1c(N)oc(-c2cccs2)c1-c1cccs1	55	/	.
Cc1ccnc(SCc2cc(=O)c(OC(=O)Cc3cccc4ccccc34)co2)n1	.	59.9	.
SMILES	hcGAS inh	mcGAS lum	NPYLR7 agonist
C=CCN1C(=O)/C(=C\c2ccc(O)cc2)SC1=S	.	.	55
COCCCNCc1nc2sc3c(c2c(=O)[nH]1)CCN(Cc1ccccc1)C3	.	.	.
COCCN1C(=O)/C(=C/c2ccc(O)c(OC)c2)SC1=S	.	/	.
COc1cc(C=C2C(=O)N(C)C(=O)N(C)C2=O)cc([N+](=O)[O-])c1O	.	46	.
NC(=O)NN=Cc1cc(Br)cc(Br)c1O	.	/	.
CCOc1cc(C=CC(=O)c2ccc3c(c2)OCCO3)cc(Br)c1OCC	.	.	.
Cc1c(Cl)cccc1NC(=O)CNC(=O)C1CC(=O)N(C(C)c2ccccc2)C1 (centres undefined)	.	.	.
CCOC(=O)Cc1cc(=O)n2[nH]cc(-c3cccc(Br)c3)c2n1	63	/	.
Cc1ccc(/C=C2/Oc3cc(O)ccc3C2=O)s1	.	.	165
Cc1cc(C)nc(SCc2cc(=O)c(OC(=O)Cc3cccc4ccccc34)co2)n1	.	68.2	.
CCOC(=O)c1cc(-c2ccc(N3CCN(C(=O)c4c(C)noc4C)CC3)cc2)n(-c2ccccn2)n1	.	.	.
O=c1oc2c(-c3ccc(Br)cc3)cc(O)cc2s1	.	.	.
COc1ccc(C(=O)N2CCC3(CC2)C(=O)N(CC(=O)NCc2ccco2)CN3c2ccccc2)c(OC)c1	.	.	.
CCOc1ncccc1CN1CCCC(C(=O)NCC2CCCCC2)C1 (centres undefined)	.	.	.
COc1cc(C=C(C#N)S(=O)(=O)c2cc(Br)ccc2Br)ccc1O	.	/	169.9
c1csc(-c2nnn(-c3ncnc4sccc34)n2)c1	.	/	.
COc1ccc(Br)cc1/C=C1/SC(=S)N(CC(=O)O)C1=O	.	/	.
COc1cc(/C=C2\SC(=S)N(c3cccc(C(=O)O)c3)C2=O)ccc1O	.	.	52
COCCCN(Cc1c(-c2ccccc2)noc1N1CCC(C)CC1)C(=O)c1ccccc1F	.	.	.
Nc1ccc2c3c(cccc13)C(=O)N(c1ccccc1)C2=O	.	/	76
CCN(CC)C(=O)COC(=O)c1cccc(N2CC(=O)C(c3nc4ccccc4s3)C2=N)c1 (centres undefined)	.	.	.
C1CCC2(CC1)OCC(CN1CCOCC1)O2 (centres undefined)	.	.	/
O=C1C(Cl)=C(N2CCOCC2)C(=O)N1c1ccccc1F	.	/	.
Cc1ccc(S(=O)(=O)Nc2cc(Cl)ccc2F)cc1C	.	.	.
Cc1cccc(N2C(=O)c3cccc4c(N)ccc(c34)C2=O)c1	.	.	.

Screens: PubChem BioAssay, Fisher Drug Discovery Resource Center
